# From PubChem
# ELG1 genotox – induces genotoxicity in HEK293T cells with luciferase-tagged ELG1. HEK293T ELG1-luciferase reporter, luminescence, 16 h. Potency, µM (series often up to 46 µM), for inactives: at the top dose activity change, positive = activation, most hits filed as activators. 330,000 tested, 1.3% active. AID 504466; also: % of control where 0% means no effect; nearly all actives have a fitted effect of over 60% in size
#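 Genotoxicity was scored as increased ELG1-luciferase reporter signal, measured by ONE-Glo luminescence (30 min, room temperature). Compound or vehicle exposure of the HEK293T reporter cells lasted 16 hr at 37°C.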
# SMN2 splice enh – increases expression of the SMN2 splice variant; HEK293 SMN2-luciferase splicing reporter, luminescence, 30-36 h; Potency, µM (series often up to 46.1 µM), inactives show at the highest dose activity change, positive = activation, most hits filed as activators; 210,000 tested, 2.8% active; AID 1458; also: % of control where 0% means no effect; nearly all actives have a fitted effect of over 55% in size
#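 HEK293 cells carry an SMN2 […]–luciferase reporter in which exon 7 inclusion puts luciferase in frame. Cells were plated 10-12 h before compound addition, then incubated 30-36 h at 37C. ONE-Glo luminescence was read; sodium butyrate at 4.5 mM final served as control.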
# NPC1 promoter act – NPC1 promoter activation; Potency, µM (titrated, usually from 9.22 µM), for inactives: at the highest dose activation, hits mostly activators; Huh7 NPC1 promoter luciferase reporter, 24 h; 320,000 tested, 2.4% active; also: % of control where 0% means no effect; nearly all actives have a fitted effect of over 60% in size
#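 Huh7 reporter cells (NPC1 promoter driving luciferase) are dosed with compound for 24 h at 37 °C, 5% CO2; luciferase detection reagent is then added and luminescence measured after 10 min at ambient temperature.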
# Rab9 promoter act – Rab9 promoter activation; Huh7 Rab9 promoter-luciferase reporter, luminescence, 24 h; AID 485297; Potency, µM (top dose mostly 9.22 µM), for inactives: at the top dose activation, negative = inhibition, usual class: activators; 320,000 tested, 2.8% active; also: % of control where 0% means no effect; nearly all actives have a fitted effect of over 60% in size
#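 Huh7 cells stably carrying a Rab9 promoter-luciferase reporter, 1500 cells per well in OP-MEM I with 10% FBS, treated with compound 24 hours at 37C. Luciferase activity read by luminescence after 10 minutes with Amplite reagent.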
# FLuc counter – inhibits or activates purified firefly luciferase, miR-21 counter-screen. Potency, µM (titrated, usually from 57.5 µM), without a hit: at the highest dose activity change, negative = inhibition, actives largely listed as inhibitors. purified FLuc, Km substrates, luminescence inhibition. 360,000 tested, 6.9% active;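 also: plate controls were vehicle for no effect and reference inhibitor for full effect; nearly all actives have a fitted effect of over 55% in size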
# Target sequence (P08659 whole entry, looked up): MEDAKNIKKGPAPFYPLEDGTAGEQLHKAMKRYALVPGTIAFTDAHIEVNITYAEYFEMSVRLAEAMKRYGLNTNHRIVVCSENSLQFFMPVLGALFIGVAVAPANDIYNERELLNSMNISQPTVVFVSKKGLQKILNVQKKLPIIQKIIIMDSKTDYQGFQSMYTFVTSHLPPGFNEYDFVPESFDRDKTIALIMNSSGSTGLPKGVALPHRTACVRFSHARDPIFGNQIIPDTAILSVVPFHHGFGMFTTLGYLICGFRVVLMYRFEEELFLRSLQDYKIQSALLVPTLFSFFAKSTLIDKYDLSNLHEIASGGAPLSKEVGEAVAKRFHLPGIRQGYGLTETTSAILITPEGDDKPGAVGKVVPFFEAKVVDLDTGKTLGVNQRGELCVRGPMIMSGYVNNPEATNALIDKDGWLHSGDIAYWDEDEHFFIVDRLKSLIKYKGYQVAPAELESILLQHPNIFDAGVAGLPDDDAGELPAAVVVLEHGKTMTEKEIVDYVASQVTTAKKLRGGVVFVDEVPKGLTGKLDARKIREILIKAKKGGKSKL
#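 Purified P. pyralis luciferase, 10 nM final, with Km-level 10 uM D-luciferin and 10 uM ATP in 50 mM Tris acetate pH 7.5, 10 mM Mg acetate, 0.01% Tween-20, 0.05% BSA; 6-point qHTS titration about 60 µM downward; luminescence read.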
# Active calls of the source: *; ? = inconclusive; . = not tested or not shown; [ ] = dose if it differs, or a comment. The list is not random: actives were taken first. Their share in the collection is about 7.5%. Calls follow the shape of the dose curve; as a rule, active = well fitted curve in the direction sought with a large enough effect; inconclusive = small, poorly fitted or top-dose-only effect, or another doubt; inactive = no such curve, though single readings can be large; an effect the other way counts as inactive or inconclusive. Potency is read from the fitted curve at half-maximal effect.
SMILES,ELG1 genotox,SMN2 splice enh,NPC1 promoter act,Rab9 promoter act,FLuc counter
CCOc1ccc(N/C=C/C(=O)c2ccccc2)c([N+](=O)[O-])c1,?,0.562µM*,0.1µM*,0.1µM*,0.12µM*
COc1ccc2[nH]c3c(=O)n(Cc4ccc(C(=O)N5CCC(C(N)=O)CC5)cc4)c(=S)[nH]c3c2c1,0.3%,3.6%,1.3%,6.1%,21.3µM*
Cc1ccc(-c2cc(C(F)(F)F)n3ncc(-c4ccccc4)c3n2)cc1,.,11.6%,.,.,-0.3%
CC(NC(=S)NC1CCC(C(C)(C)C)CC1)c1ccccc1 (stereo not drawn),-15.6%,.,-4.9%,0.0%,-0.6%
COc1ccc(-c2nc(Cn3c(SCc4ccc(F)cc4)nc4cccnc43)c(C)o2)cc1,.,.,.,.,10.7µM*
COc1ccccc1-c1ccc(Nc2cccc(C(F)(F)F)c2)nn1,-1.4%,-9.4%,2.2%,20.0%,4.3%
CN(C)S(=O)(=O)c1ccc(Cl)c(C(=O)NNC(=O)c2ccc3c(c2)OCO3)c1,0.6%,.,-0.6%,-5.3%,?
O=c1oc2ccc(Br)cc2cc1-c1nc(-c2ccccc2)no1,.,12.2%,.,.,-0.9%
COc1ccc(C(=O)N/N=C/c2cc3ccccc3[nH]c2=S)cc1,0.4%,-17.4%,3.6%,9.0%,?
O=C(OCC(=O)N1CCN(C(=O)c2ccco2)CC1)c1cc(-c2cccc(Br)c2)nc2ccccc12,-22.7%,-11.7%,0.8%,-6.5%,9.53µM*
CC1CCC(NC(=O)Nc2cccs2)CC1 (stereo not drawn),?,17.5%,2.8%,?,15.1µM*
C/C(=N\NC(=O)c1ccccc1O)c1cccc(NC(=O)c2ccccc2)c1,2.1%,.,25.0%,11.1%,10.7µM*
CCN(CC)c1ccc2c(O)cc(=O)oc2c1,2.8%,7.1%,-0.2%,1.1%,12µM*
COc1ccc(OCc2cccc(C(=O)NN)c2)cc1,?,3.16µM*,0.0891µM*,0.0891µM*,6.01µM*
O=C(NCCc1csc(-c2cccnc2)n1)c1ccccc1Br,-5.5%,.,1.0%,-2.0%,16.9µM*
C[C@H]1COc2c(N3CCN(C)CC3)c(F)cc3c(=O)c(C(=O)NCc4ccco4)cn1c23,.,-3.6%,.,.,.
O=C(Cc1ccc(F)cc1)OCC(=O)c1cc2ccccc2o1,1.4%,7.0%,8.8%,2.0%,21.3µM*
C/C(=N\NC(=O)c1ccc(Cl)cc1)c1cccs1,2.31µM*,3.55µM*,0.562µM*,0.316µM*,2.69µM*
CCOc1cc(C(=O)NC(=S)Nc2ccc(Cl)c(C(=O)O)c2)cc(OCC)c1OCC,0.6%,.,-13.3%,0.8%,-0.9%
COc1nc(Cl)nc(Cl)c1Cl (tested in a mixture with another compound),.,-2.4%[9.22 µM],.,.,.
Cc1ccc(C2C3=C(CC(C)(C)CC3=O)N(CCN3CCOCC3)C3=C2C(=O)CC(C)(C)C3)cc1,-1.9%,-7.6%,-3.4%,3.55µM*,-9.1%
CCc1ccc(N=C2N=C(N)c3ccccc32)cc1,?,?,-2.8%,28.8%,2.69µM*
Cc1nnc(SCc2nc3ccccc3s2)n1-c1ccccc1,?,?,18.9%,21.5%,15.1µM*
Cc1ccc(Nc2cccccc2=O)cc1,?,.,?,3.55µM*,15.1µM*
COc1ccc(N2C(=O)c3ccccc3NC2c2ccc(OC)c(CSc3ccccn3)c2)cc1 (stereo not drawn),?,?,?,25.1%,?
SMILES,ELG1 genotox,SMN2 splice enh,NPC1 promoter act,Rab9 promoter act,FLuc counter
COc1ccc(CC(=O)Nc2sc3c(c2C(=O)Nc2cccc(C)c2)CCCCC3)cc1,.,-7.8%,.,.,?
COc1ccc(-c2csc(=NCCO)n2-c2ccccc2)cc1,12.6%,.,18.0%,9.2%,19µM*
CN(C)c1nc(Nc2ccccc2)nc(N(C)C)n1,-5.6%,-11.3%,3.8%,8.5%,-11.9%
COC(=O)c1ccccc1NC(=O)c1ccc2c(c1)CC(C)O2 (stereo not drawn),4.8%,.,27.8%,2.24µM*,16.9µM*
Cc1oc(CC(C)C)cc1C(=O)Nc1ccc(C(=O)O)cc1,-41.0%,10.7%,?,21.1%,12µM*
O=C(CCNS(=O)(=O)c1ccc2c(c1)CCCC(=O)N2)NCc1ccc(Cl)cc1,.,.,.,.,2.6%
CC(CCCC(C)(C)O)NCc1cn[nH]c1-c1ccc2c(c1)OCO2 (stereo not drawn),-0.7%,.,-2.1%,0.6%,0.0%
COc1cccc(NC(=O)Cn2nnc(C(=O)NCCc3ccccc3)c2N)c1,1.1%,.,1.3%,1.5%,-0.4%
COc1ccc(NC(=O)c2ccc(OCC3CCCO3)cc2)cc1Cl (stereo not drawn),6.7%,.,?,?,2.39µM*
O=C(CN1C(=O)COc2ccc(S(=O)(=O)NC3CCCC3)cc21)NCc1ccccc1Cl,.,.,.,.,-4.6%
O=C(O)c1ccc(NC(=O)C2CC=CCC2C(=O)O)cc1 (stereo not drawn),1.5%,6.7%,-2.3%,-1.5%,2.1%
Cc1cc(C(=O)NN=C2CCCCCC2)c(C)o1,3.0%,.,-1.1%,-8.9%,-17.4%
CSc1nc2ccc(NC(=O)c3ccc(=O)[nH]c3)cc2s1,13.7%,.,1.2%,12.1%,?
CCOC(=O)c1sc(NC(=O)Nc2cccc(Cl)c2)cc1C,?,?,2.51µM*,?,1.69µM*
NC(C(=O)O)c1cccc(O)c1 (stereo not drawn),.,-10.0%,.,.,.
COc1ccc(/C=N/NC(=O)c2cc(C34CC5CC(CC(C5)C3)C4)[nH]n2)cc1O,?,-2.3%,3.5%,-1.6%,15.1µM*
O=C(O)c1ccc(Cc2ccccc2C(=O)O)cc1,.,-14.0%[9.22 µM],.,.,.
COC(=O)C=P(c1ccccc1)(c1ccccc1)c1ccccc1,.,-0.1%,.,.,.
Cc1ccn2cc(-c3ccc(Br)cc3)nc2c1,?,.,2.82µM*,0.562µM*,0.151µM*
O=C(CSc1ncnc2ccccc12)c1ccc2c(c1)OCCO2,?,.,?,2.82µM*,3.38µM*
Cc1ccc2nc(SCC(=O)Nc3ccc4c(c3)OCCO4)[nH]c2c1,16.9%,-3.9%,-4.9%,0.9%,15.1µM*
COc1ccc(C(=O)/C=C/Nc2c(C)n(C)n(-c3ccccc3)c2=O)c(OC)c1,1.4%,8.1%,-1.6%,-3.1%,-0.7%
CCn1cc(CNC(=O)c2cc(-c3ccc(C)c(C)c3)nc3ccccc23)c(C)n1,.,11.7%,.,.,2.39µM*
C/C(=N/NC(=O)c1ccco1)c1cccnc1,-7.5%,28.5%,-1.3%,-0.4%,-1.6%
CN1C(=CC=C2C=C(I)C(=O)C(I)=C2)C(C)(C)c2ccccc21,-4.8%,.,-3.3%,-20.4%,21.3µM*
